Assay outcomes (PubChem)
KCNH2 3.1 inh: qHTS for Inhibitors of KCHN2 3.1: Mutant qHTS; Potassium voltage-gated channel subfamily H member 2, brain isoform KCNH2 3.1 (human); U2OS KCNH2 3.1, thallium flux FluxOr; hits give low values; activity change, % (tested at about 1.8 µM); hit rate 0.95% among 340,000; AID 720553, 2013;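 active = maximum activity change below -70%; inconclusive = maximum activity change from -70% to -50%; inactive = maximum activity change above -50%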;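 note: thallium influx rate constant from kinetic fluorescence after stimulation buffer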
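Thallium flux via FluxOr fluorescence (Red40 quencher, 45 min loading) in U2OS cells virally expressing the KCNH2 3.1 isoform (1.77 x 10^8 /mL virus, overnight at 37 C). Rate constants from 2-min kinetic reads post-stimulation, normalised to positive and negative controls.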
TRPV1 PAM: HTS Assay for Compounds that Act as Potentiators of the Vanilloid Receptor 1; Transient receptor potential cation channel subfamily V member 1 (Homo sapiens), Q8NER1; TRPV1-expressing cells, Fluo-8 calcium influx, capsaicin EC20 potentiation; potentiation, % at 8.33 µM; hit rate 0.02% among 320,000; in the data active = potentiation above about 80%; inconclusive = between about 30% and that limit
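TRPV1-expressing cells were cultured overnight at 35.5C and loaded with Fluo-8 calcium dye for 40 to 90 min at room temperature. After a 10 s baseline, compound was added and calcium influx was read kinetically for 3 min (ex 480/em 520 nm).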
hERG WT inh: qHTS for Inhibitors of KCHN2 3.1: Wildtype qHTS; Voltage-gated inwardly rectifying potassium channel KCNH2 (Homo sapiens), Q12809; U2OS, BacMam KCNH2, thallium flux FluxOr; hits give low values; activity change, % at 1.84 µM; hit rate 0.37% among 340,000;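 active = maximum activity change below -70%; inconclusive = maximum activity change between -70% and -50%; inactive = maximum activity change above -50%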
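U2OS cells transduced with wild-type KCNH2 virus are loaded with FluxOr dye for 45 min, and thallium flux is measured in kinetic reads before and after stimulation buffer. Rate constants are normalized to DMSO controls.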
TRPV1 ag: HTS Assay for Compounds that Act as Agonists of the Vanilloid Receptor 1 | Transient receptor potential cation channel subfamily V member 1 (Homo sapiens), Q8NER1 | TRPV1-expressing cells, Fluo-8 calcium influx, agonist mode | activation, % at 8.33 µM | hit rate 0.19% among 320,000 | AID 540275, 2011; in the data active = activation above about 80%; inconclusive = between about 30% and that limit
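Cells expressing TRPV1 were dye-loaded with Fluo-8 and read kinetically: 10 s baseline, 3 min after compound (agonist portion), then 2 min after EC20 capsaicin (allosteric enhancer portion). Calcium-bound dye fluorescence at 480/520 nm.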
Numbers stand for hits; . = inactive; ? = inconclusive; / = no result shown. Rows were chosen to be rich in hits. Some 1.2% of all compounds tested hit in one or more screens of this group.

SMILES | KCNH2 3.1 inh | TRPV1 PAM | hERG WT inh | TRPV1 ag
CCN1CCN(c2ccc(S(=O)(=O)N3CCCCC3)cc2NC(=O)c2cccc(OC(F)F)c2)CC1 | -117.7 | . | -83.9 | .
CCc1ccc(CCC(=O)N2CCN(S(=O)(=O)c3sc(C(=O)O)c(C)c3C(=O)O)CC2)cc1 | . | / | . | /
O=C(COC(=O)c1ccccc1Cl)NC(=O)NCc1ccccc1 | -226 | . | -139 | .
CC(=O)Nc1ccc(Nc2ncnc3c2cnn3-c2cccc(C)c2)cc1 | . | . | . | .
N=c1c(C(=O)NC2CCCC2)cc2c(=O)n3ccccc3nc2n1Cc1ccccc1 | -77 | . | . | ?
CCC(C)n1c(S(=O)(=O)O)nc2ccccc21 (stereo not drawn) | . | . | -184 | .
O=C(OCc1cn([C@@H]2CN(Cc3cccs3)[C@@H](c3ccc(Cl)cc3)C[C@H]2O)nn1)c1ccccc1 | . | / | . | /
O=C(Nc1ccc(Cl)cc1)c1ccc(Br)cc1F | . | . | . | 83.0
CC(C)(O)C#Cc1ccc(C(=O)NC2CCCCC2)s1 | -81 | . | . | .
C[C@]12CC[C@H](O)CC1=CCC1C2CC[C@@]2(C)C1CC[C@@H]2NC(=O)[C@@H](N)Cc1cnc[nH]1 (stereo partly drawn) | . | / | . | /
Cc1ccc(C(=O)CC(=O)c2ccccc2)cc1 | . | . | . | 80.7
CSc1oc(-c2ccc(F)cc2)nc1S(=O)(=O)c1ccccc1 | . | . | . | ?
O=C(CSc1nnc(-c2cccs2)n1-c1ccccc1)NCc1ccc2c(c1)OCO2 | . | . | . | .
COc1ccc([C@]23Cc4cc(OC)c(OC)cc4C(O2)C2=C(CC4(CCCCC4)OC2=O)O3)cc1 | / | . | / | .
CC1CCN(CCc2nc3cc(NC(=O)COc4ccc(Cl)cc4)ccc3n2C)CC1 | -96 | . | . | .
C=CCn1c(SCc2c(Cl)cccc2Cl)nnc1-c1cccnc1 | -120.3 | . | . | .
COc1ccccc1N1CCN(Cc2nc(N)nc(Nc3ccccc3)n2)CC1 | ? | . | . | .
CCC(Sc1nc2cc3c(cc2c(=O)n1Cc1ccco1)OCO3)C(=O)Nc1cccc(OC)c1 (stereo not drawn) | -87 | . | ? | ?
CC1(C)CC(=O)C2=C(C1)O[C@@]1(CCCCN3C(=O)c4ccccc4C3=O)Cc3ccccc3C2O1 | / | . | / | .
CCOc1ccccc1CN1CCNC(=O)C1CC(=O)NCCC1=CCCCC1 (stereo not drawn) | -109.2 | . | . | .
Cc1c(NC(=S)NC(=O)c2cccc3ccccc23)cccc1C(=O)O | . | . | . | .
CCOc1ccc(N(CC(=O)NCc2ccc(OC)cc2)S(C)(=O)=O)cc1 | -77 | . | . | .
CC(C)c1ccc(/C=C/C(=O)N2CCOCC2)cc1 | . | . | . | 94
Cc1ccc(CN2CCC(C(=O)c3ccc(F)cc3)CC2)cc1 | -75.4 | / | . | /
OCC[C@@H]1C[C@@H](O)[C@H](O)[C@@]2(OCc3ccccc32)O1 | . | . | . | .
SMILES | KCNH2 3.1 inh | TRPV1 PAM | hERG WT inh | TRPV1 ag
O=C1OC(O)c2cccc3cccc1c23 (stereo not drawn) | -71.2 | / | . | /
CCCCn1c(N)c(N(CC)C(=O)C2COc3ccccc3O2)c(=O)[nH]c1=O (stereo not drawn) | . | . | . | .
COC(=O)c1ccccc1NS(=O)(=O)c1c(C)noc1C | -109.0 | . | . | .
CCOc1ccc(CN(C)c2ccc(S(=O)(=O)N3CCN(C)CC3)cc2[N+](=O)[O-])cc1OC | . | . | . | .
CC1(c2ccc3ccccc3c2)CCC(=O)O1 (stereo not drawn) | . | / | -104.5 | /
CO[C@H]1CC[C@@]2(C)[C@@H](CC[C@@H]3[C@@H]2CC[C@@]2(C)[C@H]3C[C@H](C(=O)N[C@@H](CCCN=C(N)N)C(=O)NCC(=O)N[C@@H](CC(=O)O)C(N)=O)O[C@]23CCCO3)C1 | . | / | . | /
COc1ccc(CCn2c(=N)c(C(=O)NC3CCCCC3)cc3c(=O)n4ccccc4nc32)cc1 | -87 | . | ? | ?
COC(=O)CSc1nnc(CNS(=O)(=O)c2ccc(C)cc2)n1C | . | . | -253 | .
CC(C)N(C)CCOC(=O)C1COc2ccccc2O1 (stereo not drawn) | -204 | . | . | .
O=C(Nc1ccccc1)N1CCc2c([nH]c3ccccc23)C1C(F)(F)F (stereo not drawn) | . | . | . | .
COc1ccc2[nH]c(=O)c(-c3nnn(-c4ccc(Cl)nc4)n3)cc2c1 | -99 | / | . | /
Nc1c(-c2cccc(Cl)c2)cnn1-c1ccccc1 | -87.6 | . | . | .
CCn1c(N)[n+](CC(=O)Nc2ccc(SC(F)F)cc2)c2ccccc21 | -92.4 | . | . | .
O=C(c1cccc(C(F)(F)F)c1)C1CCCN(Cc2cccn2-c2ccccn2)C1 (stereo not drawn) | -109 | . | ? | .
Cc1noc(C)c1S(=O)(=O)N(C)C[C@H]1Oc2ccc(NC(=O)NC3CCCCC3)cc2C(=O)N([C@H](C)CO)C[C@@H]1C | . | / | . | /
CCCN1CCN(C(=O)c2ccc(S(=O)(=O)N(C)c3ccccc3OC)cc2)CC1 | . | / | . | /
c1ccc(COc2ncnc3c2ncn3CCCN2CCN(Cc3cccc4ccccc34)CC2)cc1 | ? | / | . | /
C/C(=N\NC(=O)c1nnn(-c2nonc2N)c1CN1CCC(C)CC1)c1ccc(Br)cc1 | . | / | . | /
OCC[C@@H]1C[C@H](O)[C@@H](O)[C@]2(OCCc3ccccc32)O1 | . | . | . | .
COc1ccc(S(=O)(=O)N2CCC(C(=O)NCCC(=O)NCc3cccnc3)CC2)cc1 | . | / | -74 | /
Cc1cccc(OC(C)C(=O)Nc2ccc3c(c2)OCCO3)c1 (stereo not drawn) | . | / | . | /
CS(=O)(=O)NCCSCc1ccccc1 | . | . | . | .
Cn1c(N2CCCC2)nc2c1c(=O)n(Cc1ccc(Cl)cc1)c(=O)n2C | . | . | . | ?
CN(C)CCNC(=O)/C(=C/c1ccc(-c2ccc(Cl)cc2)o1)NC(=O)c1ccccc1 | -91.2 | . | . | .
CCOC(=O)N(C)C[C@@H]1OCc2ccccc2-c2c(n(C)c3ccccc23)C(=O)N([C@H](C)CO)C[C@H]1C | . | / | . | /
SMILES | KCNH2 3.1 inh | TRPV1 PAM | hERG WT inh | TRPV1 ag
COc1ccc(NC(=O)c2cc(C)cc(C)c2)cc1S(=O)(=O)N1CCCCC1 | . | . | . | .
NCc1cc2c3c(c1)CCCN3CCC2 | . | . | . | .
COc1ccc2[nH]c(CN3CCC(n4nccc4NC(=O)C4CC4)CC3)c(C)c2c1 | -76 | . | ? | .
O=C(Nc1ccncc1NC(=O)c1cccc([N+](=O)[O-])c1)c1cccc([N+](=O)[O-])c1 | . | . | . | .
CC(=O)Nc1ccc(S(=O)(=O)NCC(=O)N2CCN(S(=O)(=O)c3cccs3)CC2)cc1 | -101.3 | . | . | .
Nc1nc(CN2CCN(c3ccccn3)CC2)nc(Nc2ccc(F)cc2)n1 | -89 | . | . | .
